This passage reports growth results from PubChem BioAssay (NCI).

Values joined by “and” are separate entries in the source; they are usually repeats but may differ in a detail not shown here. Equal values may be shown once. About 83,000 compounds went through this panel and 20% of them were active in at least one assay; those are over-represented in the sample as a whole.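 Plates (96-well) were seeded with cells, treated with compound at one concentration, and incubated for 48 hours before percent growth was determined.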 Values without a mark were called inactive. Active and inactive are the calls of the source. Rule for the calls: active = growth percent below 10; inactive = the rest.

This assay relates to HL-60(TB) leukemia. Nature of the assay: NCI-60 one-dose screen, 48 h (100 = growth as untreated, 0 = no growth, -100 = all killed). The settings on record: 10 µM unless noted.
As for `Clc1ccc2c(NCCCNCc3ccc4c(c3)OCO4)ccnc2c1`, the growth is 76.3%.

Consider `O=C1/C(=C/c2ccc(Cl)cc2)SC(=S)N1CCc1ccc(O)cc1`, for which the growth was 76.6%.

With `CCCNC(=S)N/N=C(\C)c1ccccn1`, the growth was -8.41% (active).

For `CC1=CC(O)C2CC1C2(C)C` (stereo not given), the growth is 100% and 73.7%.

Turning to `COc1cc(/C=C2\Oc3cc(OCCCN4CCCC4)ccc3C2=O)cc(OC)c1`, the growth is 72.5%.

Turning to `CCCc1c(C)nc2scc(-c3ccc(Cl)cc3)n2c1=O`, the growth was 98%.

Consider `O=C(O)C1CSC(c2ccccc2)N1` (stereo not given), for which the growth is 128%.

For the compound `CC(=O)c1c(-c2ccc(OC(F)(F)F)cc2)nc2ccccn12`, the growth was 115%.

Take `CCc1ccc(CCCC(=O)O)cc1`: the growth was 98.8%.

Take `O=C1N(C2CCCCC2)C(=O)N1C1CCCCC1`: the growth is -16.2% (active).

As for `CC(C)c1ccc2c(c1)CCC1C2CCCC1(C)NCc1ccccc1` (stereo not given), the growth is 22.9%.

On to `CC(C)(C)c1ccc(Cn2cc(CSc3nc4ccccc4s3)nn2)cc1`, for which the growth was 93.7%.

As to `COC(=O)CNC(=O)[C@@H](OC)[C@@H]1Cc2cc3cc(OC4CC(OC5CC(O)C(O)C(C)O5)C(O)C(C)O4)c(C)c(O)c3c(O)c2C(=O)[C@H]1OC1CC(OC2CC(OC3CC(C)(O)C(O)C(C)O3)C(O)C(C)O2)C(O)C(C)O1` (stereo not given in full), the growth was 41%.

As to `CCCCCCCSc1ncnc2[nH]ncc12`, the growth was 87.4%.

Consider `Nc1c(S(=O)(=O)O)cc(Br)c2c1C(=O)c1ccccc1C2=O`, for which the growth is 103% and 91%.

Take `COc1ccc(C2=CC(c3ccc(OC)cc3Br)N3C=CSC3=N2)cc1` (stereo not given): the growth is 61.4%.

In the case of `CCN(CC)CCNC(=O)c1cn2ncnc(Oc3ccc(NC(=O)Nc4ccc(Cl)c(C(F)(F)F)c4)c(F)c3)c2c1C`, the growth is -45% (active).

Take `COc1cc(C2c3cc(OC(C)=O)c(OC)cc3CC3C(=O)OCC32)ccc1OC(C)=O` (stereo not given): the growth is 71.7%.

As for `N#CCCN=Nc1c(O)[nH]c2ccc(F)cc12`, the growth was 110%.

Take `NC(N)=Nc1ccc(S(=O)(=O)O)cc1`: the growth was 108%.

For the compound `COC(=O)c1ccc(CSc2nnc(-c3c(C)nc4ccc(C)cn34)o2)cc1`, the growth was 97.5%.

In the case of `C=C(C)[C@@H]1CC[C@]2(C(=O)NCC#CCN3CCN(C)CC3)CC[C@]3(C)[C@H](CC[C@@H]4[C@@](C)(CCC#N)[C@H](C(=C)C)CC[C@]43C)[C@@H]12`, the growth is 10.9%.

`CC(=O)N(N=Nc1ccccc1)c1cccc2ccccc12`: the growth is 116%.

For the compound `O=C(Nc1nc2c(s1)CCc1c-2c(Br)n(Cc2ccccc2)c1Br)c1ccccc1`, the growth is 84.3%.

As to `O=c1c2cc(F)ccc2sc2c(N3CCCCC3)nc3ccccc3c12`, the growth was 102%.

With `O=C(Nc1ccc(Cl)cc1)Nc1ccccc1CNc1nc(Nc2ccc(OCCN3CCCC3)cc2)ncc1Cl`, the growth was -45.1% (active).

Turning to `CC(C)NC1CCC(Nc2ccnc3cc(Cl)ccc23)CC1` (stereo not given), the growth is 57.9%.

Consider `COc1ccc(C(=O)COc2ccc(/C=C3\Oc4ccc5ccccc5c4C3=O)cc2)cc1`, for which the growth was 87.3%.

As for `COC(=O)[C@]12CCC(C)(C)C[C@H]1C1=CC[C@@H]3[C@@]4(C)C/C(=C/c5cccnc5)C(=O)C(C)(C)[C@@H]4CC[C@@]3(C)[C@]1(C)CC2`, the growth is -13.5% [100 µM] (active).

Regarding `C=C1C(=O)O[C@H]2[C@H]1CC/C(COC(=O)NCCc1ccc(OC)cc1)=C\CC[C@@]1(C)O[C@@H]21`, the growth is -22% (active).

`CCOc1ccc(-c2nonc2NC(=O)c2cccc(C)c2)cc1OCC`: the growth is 73%.

For the compound `Cc1c2c(nn1C(=O)c1nn(-c3ccc(Cl)cc3)cc1O)-c1ccccc1CC2`, the growth is -43.4% (active).

For the compound `CC(C)C(=O)Nc1ccc([N+](=O)[O-])c(C(F)(F)F)c1`, the growth was 91.1% and 98.3%.

Turning to `O=C(O)c1ccc(S(=O)(=O)O)cc1`, the growth was 115%.

Regarding `CN1C(=O)C(N=Nc2ccc([N+](=O)[O-])cc2)SC1=S` (stereo not given), the growth is -4.43% (active) and -10.4% (active).

Turning to `COC(=O)CNC(=O)[C@H](Cc1ccccc1)NCc1ccncc1`, the growth is 88.6%.

With `CCN1CCN(Cc2cn(CC(=O)Nc3ccc4c(ccn4Cc4ccccc4)c3)nn2)CC1`, the growth was 95.5%.

`COc1cccc(CC(C)=C(c2ccc(OCCN(C)C)cc2)c2ccc(OCCN(C)C)cc2)c1`: the growth was -62.5% (active).

`COc1cccc(C2C3=C(COC3=O)N(CCO)c3cc(OC)ccc32)c1` (stereo not given): the growth is -25.9% (active).

On to `Cn1cnc2c(N3CCN(C(=O)OCc4ccc5c(Cl)cc(Cl)c(O)c5n4)CC3)nc(Cl)nc21`, for which the growth is 66%.
